Measurements reported in paper PMC12136788.
Positions count from the first letter of the chain named. Whole data set: some 24,000 sequences, median “enrichment r” near 0.99, cut for the highest 2% near 3.7. Only a selection was taken, and the highest values are over-represented in it overall.

T1: UNK ZnF1-3 (human, UniProt Q9C0B0 31-174)
T1 sequence: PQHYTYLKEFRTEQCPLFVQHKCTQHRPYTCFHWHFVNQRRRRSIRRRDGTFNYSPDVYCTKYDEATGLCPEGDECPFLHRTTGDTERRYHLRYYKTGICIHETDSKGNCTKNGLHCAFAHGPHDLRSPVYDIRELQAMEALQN

B1: 86747786_86748123_1683_CDS_ENSMUSG00000035671_ENSMUST00000039480|mouse|control|control (ssRNA)
RNA: GGGAGUUCUACAGUCCGACGAUCGUGCUGGUAGGCCAGCUUUCGCUUCUCUGGGGCUGAGUCUGGGAAAAGAGAGUGAGGCUCCUCCUCCAGGCGACAGGCCUCCAGCAGUGCCCUGCAGAGGCAGCCAAUGGGAUCCAGGGGCAACAGAGGAUUGAGCAUCA
B2: chr11:77336104:77336105:-_ENSG00000074201_ENST00000525064|hu_mus|hu_hu_hu_mus_False|68_98 (ssRNA)
RNA: GGGAGUUCUACAGUCCGACGAUCCUCACACAUUGCUGUGAACAUUGCCUCCAAUGCUGACUUAUCACUAGGCACAAAUCGAAAUUCAGAAAUGGGUUCAACAUCAUCAUUGUCUUCCUCAUCUUCAUCAGAGAGAGGUUCUUUCAACAGAGGAUUGAGCAUCA
B3: chr16:5009651:5009652:-_ENSMUSG00000022540_ENSMUST00000023191|mus_hu|FALSE|FALSE (ssRNA)
RNA: GGGAGUUCUACAGUCCGACGAUCUGCAGGGAGACGGUGAAGUAGACCAGGGCGUCGUUGAGCCAGGGGAUCACGCACUCCACUUUGUGCACGUGGCUCACCUCCAGGCGCUGAGAGCCCCACUCGAACAUGGCCCCAGGGCUACAACAGAGGAUUGAGCAUCA
B4: 133220860_133220980_1226_CDS_ENSMUSG00000043257_ENSMUST00000062118|mouse|control|control (ssRNA)
RNA: GGGAGUUCUACAGUCCGACGAUCGUAUAUUAGAGGAAGGUCCCAGGAGCACCAUGGGGGUGCAUUUUCUCCUGCAAGCCGGUAGCCUUUGUCGGCAGCUAGCUGCAGCAAGGGCUCAGGGAUGGAGGGGGCUGAGCCUGGUGACAACAGAGGAUUGAGCAUCA
B5: chr7:141441981:141441982:+_ENSG00000106028_ENST00000265304|hu_mus|hu_hu_hu_mus_False|48_88 (ssRNA)
RNA: GGGAGUUCUACAGUCCGACGAUCCUCAUGUCUUACAAACUGACGAAGUACCUGUAACACAGGUCUUCGAAACAUGGCUUCUGUUUUCUUUUCUUACUAAUCUUUAGGCUUUUCCUAAAGGAAAGAAAGAAAAGAGAAAAAUGACAACAGAGGAUUGAGCAUCA
B6: chr17:56552419:56552420:-_ENSMUSG00000013236_ENSMUST00000086828|mus_mus|mus_mus_mus_hu_False|18_78 (ssRNA)
RNA: GGGAGUUCUACAGUCCGACGAUCAAAAAAUACACUAUUUAAAAAAAAUGAAAUGUCAGAAAAAGAAGUUACACUGAGAGUUUUAAAAGAAAGCUGGAUUCUGGUCCCAGCCCAGUGGCAGGCAGGGGCAGAGCGGGGAGGAGCCAACAGAGGAUUGAGCAUCA
B7: chr17:56552419:56552420:-_ENSMUSG00000013236_ENSMUST00000086828|mus_mus|mus_mus_mus_hu_False|48_78 (ssRNA)
RNA: GGGAGUUCUACAGUCCGACGAUCAAAAAAUACACUAUUUAAAAAAAAUGAAAUGUCAGAAAAAGAAGUUACACUGAGAGUUUUAAAAAAAAAUAAGAUUCUGGUCCCAGCCCAGUGUCCCCAGGCUGCAGAGCGGGGAGGAGCCAACAGAGGAUUGAGCAUCA
B8: chr17:56552419:56552420:-_ENSMUSG00000013236_ENSMUST00000086828|mus_mus|mus_mus_mus_hu_False|38_78 (ssRNA)
RNA: GGGAGUUCUACAGUCCGACGAUCAAAAAAUACACUAUUUAAAAAAAAUGAAAUGUCAGAAAAAGAAGUUACACUGAGAGUUUUAAAAGAAAGCUGGAAAAAAAAUGCAGCCCAGUGUCCCCAGGCUGCAGAGCGGGGAGGAGCCAACAGAGGAUUGAGCAUCA
B9: chr17:56552419:56552420:-_ENSMUSG00000013236_ENSMUST00000086828|mus_mus|mus_mus_mus_hu_False|78_78 (ssRNA)
RNA: B7 RNA with A88G, A92G, U93C, A94U, A95G
B10: chr4:153332861:153332862:-_ENSG00000109670_ENST00000281708|hu_mus|FALSE|FALSE (ssRNA)
RNA: GGGAGUUCUACAGUCCGACGAUCCUCCUCUUGAUGUCUCGCUUGCUGCUGUGGAUCCUCCUCAACCACGCGAUUCAUCUGUCCCUCAUCAACCUGGCUUGAGGAAGCAUUCCCUCUCAGAGAGCCUCCAGUUCGUCGUCUUUUCAACAGAGGAUUGAGCAUCA
B11: 46544062_46544572_2905_CDS_ENSG00000123200_ENST00000242848|human|control|control (ssRNA)
RNA: GGGAGUUCUACAGUCCGACGAUCUUCUUGAGGUCGUACAACUUGGCUCAAGAGUCUGUGUUUUUCAUUUUUAUCAUCUCCACUGUUGUAGGCAUCACUGUCCGGAGAAUGUUCACGCCGGCGCUUCGGGGACUGUCUAGGGCUCAACAGAGGAUUGAGCAUCA
B12: chr2:180329438:180329439:+_ENSMUSG00000049401_ENSMUST00000029087|mus_mus|FALSE|FALSE (ssRNA)
RNA: GGGAGUUCUACAGUCCGACGAUCCUCAGAGACACCCUGAGGAUCUGGCUCCCCUGGGACCUGCUCCUGCCUGUUCCCCUCCAACUUCCUCUUCUUGCUUUCUUUGGGACUCGGGGACUUAGCCUCAUGCCUUUGGUCCCCAUCCAACAGAGGAUUGAGCAUCA
B13: chr3:150289932:150289933:+_ENSG00000144895_ENST00000460851|hu_hu|hu_hu_hu_mus_False|18_28 (ssRNA)
RNA: GGGAGUUCUACAGUCCGACGAUCCUUGUAGUUUUUAACAUCCCAUACUUCCAUUUGUCCUCGAAGAUUUCCAAAUCCAGCCAGCACUAAUAUAUGUCCAUGAGGGCUAUAGUAGGCUGCAUUACGAGGACCAGUCCCAAAGUCCAACAGAGGAUUGAGCAUCA
B14: chr16:94664382:94664383:+_ENSMUSG00000040785_ENSMUST00000117648|mus_hu|FALSE|FALSE (ssRNA)
RNA: GGGAGUUCUACAGUCCGACGAUCAAAAGCUGGUGCUGAAGAUGAAUCUGACACUGGUUUAGACUUUACAUCUGGUUUAAAUUCCCUAGCAGCUGGAUUCAGUUGUAGUUUAACUCGUACAUACUCCCCUGCUUUUGAAAUUUCCAACAGAGGAUUGAGCAUCA
B15: chr11:88707168:88707169:-_ENSMUSG00000018428_ENSMUST00000018572|mus_mus|FALSE|FALSE (ssRNA)
RNA: GGGAGUUCUACAGUCCGACGAUCAAGGGGAAGAGCGAACGCAACUGGAUUGCCAUCUUGGAGUCAGUCGAUGUGAAGUAGCUACACCUGCUCCUGGGCGACCGUCUAGGCACUCAAUCCUCCCGCCACCGCCCCCUGGCCCCCCAACAGAGGAUUGAGCAUCA
B16: chr3:184044699:184044700:+_ENSG00000114867_ENST00000411531|hu_hu|motif|central (ssRNA)
RNA: GGGAGUUCUACAGUCCGACGAUCAUUAUCUGUGCUUUCUGUGGGUACCGCUUGUUGAAGGGCUGAGAAGCGAUUCAAAGUACGGGUAGCUGGGCGAGCAGCUUCUGAUGCUGCGUCUGAGGGCUUGGCUCCUGAGCCUCCGCUCAACAGAGGAUUGAGCAUCA
B17: chrX:77155053:77155054:+_ENSG00000131174_ENST00000481445|hu_hu|motif|central (ssRNA)
RNA: GGGAGUUCUACAGUCCGACGAUCCGAACUUGGAGACGAUUUAGUGCGCUUUUGACCAAGGGAAACAUCGUGAAGGUGAAGCGGGAACUGCGGCAAUACAGCUGCUGCUUUGGUGCCAAUUCGCUUCAGGUACCCUUGAAGUGACAACAGAGGAUUGAGCAUCA
B18: chr5:71490711:71490712:+_ENSG00000131711_ENST00000296755|hu_hu|motif|central (ssRNA)
RNA: GGGAGUUCUACAGUCCGACGAUCCACAGGAGUGGGCACCUGGCCAGUGAGAUCCUUUUGGGUGGCCAGUGGCUGCUUCAGAAAGUCGGGAUGUUUGAGCUUUUCCAACCCUUCCAGGAUGUUGUACUGGGUGCUGUUCCCAGGCAACAGAGGAUUGAGCAUCA
B19: chr2:153237265:153237266:-_ENSMUSG00000061411_ENSMUST00000109784|mus_mus|mus_mus_mus_hu_False|18_28 (ssRNA)
RNA: GGGAGUUCUACAGUCCGACGAUCAAAAAAAAAAAAAAAAAAGUGUCCUUGUGCCCAAAGUCUCAGGUGCUUGGAGUGUGGCUAGAAACAGCUCUUUUGGAUCCCACCUCUUUCAGAAAACAGUGUAACCAACUGGUGAGGCAGCAACAGAGGAUUGAGCAUCA
B20: chr2:153237265:153237266:-_ENSMUSG00000061411_ENSMUST00000109784|mus_mus|mus_mus_mus_hu_False|18_18 (ssRNA)
RNA: B19 RNA with G115A
B21: chr2:153237265:153237266:-_ENSMUSG00000061411_ENSMUST00000109784|mus_mus|mus_mus_mus_hu_False|18_78 (ssRNA)
RNA: B19 RNA with G66A, G115A
B22: chr2:153237265:153237266:-_ENSMUSG00000061411_ENSMUST00000109784|mus_mus|mus_mus_mus_hu_False|1_18 (ssRNA)
RNA: B19 RNA with G115A, G137A, A138G, G140C, C141A, A142G
B23: chr2:153237265:153237266:-_ENSMUSG00000061411_ENSMUST00000109784|mus_mus|mus_mus_mus_hu_False|18_58 (ssRNA)
RNA: B19 RNA with U78C, G79A, G115A

The binders below were run against T1, UNK ZnF1-3 (assay: nsRBNS (natural sequence RNA bind-n-seq); RBNS binding buffer (assumed for nsRBNS): 25 mM Tris pH 7.5, 150 mM KCl, 3 mM MgCl2, 0.01% Triton X-100, 500 ug/ml BSA, 20 U/ml SUPERase-In, 4 C; UNK is unkempt and MSI1 is Musashi-1; names of the RNAs are library labels; protein concentration not given here; high values mean tight binding).
B1 showed a binding signal of 0.778 enrichment R. With B2 the binding signal was 0.885 enrichment R. With B3 the binding signal was 0.75 enrichment R. B4 was tested, and the binding signal was 1.08 enrichment R. Binder B5 has a binding signal of 0.351 enrichment R. B6 showed a binding signal of 3.82 enrichment R. For B7, the binding signal was 9.32 enrichment R. B8 showed a binding signal of 9.26 enrichment R. In the case of B9, the binding signal is reported as 4.51 enrichment R. For B10, the binding signal was 0.439 enrichment R. For B11, the binding signal was 0.885 enrichment R. Work on B12 yielded a binding signal of 0.716 enrichment R. In the case of B13, the binding signal is reported as 0.862 enrichment R. Work on B14 yielded a binding signal of 1 enrichment R. With B15 the binding signal was 1.08 enrichment R. Binder B16 has a binding signal of 0.754 enrichment R. With B17 the binding signal was 0.887 enrichment R. B18 showed a binding signal of 1.1 enrichment R. Work on B19 yielded a binding signal of 3.55 enrichment R. B20 gave a binding signal of 5.16 enrichment R. B21 gave a binding signal of 4.87 enrichment R. For B22, the binding signal was 6.33 enrichment R. Work on B23 yielded a binding signal of 4.98 enrichment R.
